Measurements as given in PubChem BioAssay (NCI).
Compounds without any hit were thinned out: in the full panel of roughly 79,000, 15% have a hit. A number with no mark means an inactive call. Active and inactive are the calls of the source. No stated cut-off is given here; in the data, active means growth inhibition above about 70%; inactive means the rest.

Columns and labels:
[1] = NCI Yeast Anticancer Drug Screen. Data for the rad50 strain (AID 155);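 further: 0% = growth of vehicle-only cultures of the same strain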; settings: S. cerevisiae rad50 strain growth inhibition; at 50.0 µM; hits give high values
Method in brief: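 Inhibition values express reduced yeast growth in compound-treated cultures relative to vehicle-treated controls.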

[2] = NCI Yeast Anticancer Drug Screen. Data for the mec2-1 strain (AID 157); settings: S. cerevisiae mec2-1 strain, at 50.0 µM, hits give high values
Method in brief: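 mec2-1 yeast strain, carrying an alteration in DNA damage repair or cell cycle control, was exposed to compounds; growth inhibition was measured relative to vehicle-treated controls.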

[3] = NCI Yeast Anticancer Drug Screen. Data for the sgs1 mgt1 strain (AID 161);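 further: 0% = growth of cultures given vehicle only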; settings: S. cerevisiae sgs1 mgt1 strain, at 50.0 µM, hits give high values
Method in brief: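 Yeast cells carrying a defined DNA-repair defect were exposed to test compounds. Growth inhibition was measured relative to vehicle-treated controls.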

[4] = NCI Yeast Anticancer Drug Screen. Data for the cln2 rad14 strain (AID 165);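 further: 0% = growth equal to vehicle treated cultures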; settings: S. cerevisiae cln2 rad14 strain, at 50.0 µM, hits give high values
Method in brief: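 Yeast carrying cln2 and rad14 alterations (cell cycle control and DNA damage repair) were exposed to compounds. Growth inhibition was measured against vehicle-treated controls.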

[5] = NCI Yeast Anticancer Drug Screen. Data for the bub3 strain (AID 167); settings: S. cerevisiae bub3 mutant strain, at 50.0 µM, hits give high values
Method in brief: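 Steps: expose the mutant yeast strain to compound; grow alongside vehicle-treated cultures; measure growth; express inhibition against the vehicle cultures.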

[6] = NCI Yeast Anticancer Drug Screen. Data for the mlh1 rad18 strain (AID 175); settings: S. cerevisiae mlh1 rad18 strain growth inhibition; at 50.0 µM; hits give high values
Method in brief: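 Growth inhibition of the yeast strain was measured after compound exposure and expressed relative to vehicle-treated controls. The strain carries defined defects in DNA damage repair.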

| Structure (SMILES) | growth inhibition [1] | growth inhibition [2] | growth inhibition [3] | growth inhibition [4] | growth inhibition [5] | growth inhibition [6] |
| --- | --- | --- | --- | --- | --- | --- |
| CSC(=S)N(C)c1nc(=[N+](C)C)ss1 | -12.8% | -1.2% | -9.8% | -32.4% | -2.25% | 27.3% |
| Cc1csc2sc3ccccc3[n+]12 | 5.75% | -6.85% | -0.5% | -5.8% | -11.9% | -34.1% |
| O=Cc1ccccc1O.O=Cc1ccccc1O.[Cu] | 86.2% (active) | 72.8% (active) | 88.9% (active) | 55.4% | 70.2% (active) | 92.6% (active) |
| CC(=O)OC1CC2(O)C(CCC3(C)C(c4ccc(=O)oc4)CCC32O)C2(C)CCC(O)C=C12 (stereo not given) | 7.25% | -11.4% | -1.75% | -1.75% | -3.4% | 14.8% |
| O=NNc1cccc(NN=O)n1 | 47.2% | -22.8% | -34.1% | -2.75% | -26.5% | -3.15% |
| O=S(=O)(O)O.[Cr+3].[NH-]CC[NH-].[NH-]CC[NH-].[NH-]CC[NH-] | -20.7% | -20.1% | 0.75% | -36.5% | 10% | 7.25% |
| CC(C)=CCC1=C(OOC2=C(CC=C(C)C)C(=O)c3ccccc3C2=O)C(=O)c2ccccc2C1=O | 36.8% | 23.8% | 43% | 11.1% | 5.05% | 5.7% |
| Clc1ccc(-c2csc3cccc[n+]23)cc1 | 7.5% | 4.35% | 19.4% | 24.1% | 22.8% | 19.3% |
| CC(C)c1cccc(C(C)C)c1O | 22.2% | 26% | -21.9% | 3.5% | 10.9% | 12.9% |
| CS(=O)(=O)NC(=O)CBr | -26.1% | -23.6% | -12.8% | 14.6% | -29.4% | -21.1% |
| N#CS.N=C=S.O=N[O-].[Co+3].[NH-]CC[NH-].[NH-]CC[NH-] | -6.55% | 6.3% | 8.25% | -34% | 50.7% | 12.7% |
| CCc1ccccc1[N+](=O)[O-] | 27.2% | 28.7% | 3.8% | 4.65% | 6.45% | 21.2% |
| O=P(Nc1ccccc1)(Oc1ccccc1)N(CCCl)CCCl (stereo not given) | 29.4% | -10% | 1.2% | 24.2% | 7.7% | 20.6% |
| N=P(c1ccccc1)(c1ccccc1)c1ccccc1.[Cr+6].[N-]=C=S.[N-]=C=S.[N-]=C=S.[N-]=C=S.[NH2-].[NH2-] | 3.95% | -2.55% | -3.6% | -3.35% | -2.1% | 0% |
| CC[N+](CC)(CC)CC.[C-]#[O+].[C-]#[O+].[C-]#[O+].[Cr+4].[c-]1[c-][c-][cH-][c-]1 | 11.3% | 12.4% | 8.75% | -10.8% | 6.65% | -5.8% |
| C1CCC(NC2CCCC2)CC1 | 18% | 47.1% | 32.6% | 59% | 12.4% | 13.1% |
| COc1cc2c(cc1OC)CC[N+](C)=C2 | 5.65% | -6.5% | 13.8% | -2.45% | -2.4% | 2.65% |
| CC(=O)O[C@H]1CC[C@@]2(C)[C@H](CC[C@@H]3[C@@H]2CC[C@]2(C)[C@@H](c4ccc(=O)oc4)C[C@H]4O[C@]342)C1 | 53% | 7.05% | 29.5% | 13.9% | 8.45% | 17.4% |
| CN(c1ccccc1)c1nc(=[N+]2CCCC2)ss1 | 11.6% | -1.3% | -11.8% | 0.9% | 7.75% | 24.6% |
| NC(=O)c1cc(N(CCCl)CCCl)c([N+](=O)[O-])cc1[N+](=O)[O-] | 38.9% | -11.1% | 10.4% | 14.4% | 18.6% | 5.5% |

| Structure (SMILES) | growth inhibition [1] | growth inhibition [2] | growth inhibition [3] | growth inhibition [4] | growth inhibition [5] | growth inhibition [6] |
| --- | --- | --- | --- | --- | --- | --- |
| O=C(NCCc1ccccn1)c1ccc2cc(C(=O)N3CC(CCl)c4ccc([N+](=O)[O-])cc43)[nH]c2c1 (stereo not given) | 8.65% | -2% | 3.95% | 12.4% | 2.95% | -76.3% |
| CCC(Br)C(=O)OCCCl (stereo not given) | 12% | 13.7% | 7.7% | -4.75% | 15.5% | 3.6% |
| N.N.N.N.O=C([O-])C(Cl)Cl.O=C([O-])C(Cl)Cl.[Co+3].[O-][Cl+3]([O-])([O-])[O-] | -10.1% | -13.2% | -23.1% | -15.2% | -6.1% | -13.6% |
| CO[C@H](C)[C@](O)(C(=O)OCC1=CCN2CC[C@@H](O)[C@H]12)C(C)C | -11.4% | -37.6% | -8.8% | 1.25% | -23.8% | -13.6% |
| CCN(CC)[P+](C1=C(Cl)C(=O)C(Cl)=C(Cl)C1=O)(N(CC)CC)N(CC)CC | 1.25% | -12% | -6.6% | -19.5% | 8.45% | -17.5% |
| C/C=C1/CN2C3C[C@H]1C(CO)(C(=O)OC)[C@H]2Cc1c3n(C)c2ccccc12 (stereo not given in full) | -1.2% | -4.35% | 16.7% | -0.1% | 7% | -8.9% |
| NNC(N)=O | 1.3% | 23.1% | -38.9% | -18.3% | -13.2% | -14.8% |
| COc1cc2c3c(c1OC)Oc1ccc(cc1)CC1c4c(cc(OC)c(OC)c4Oc4ccc(cc4)CC3N(C)CC2)CCN1C (stereo not given) | 2.75% | 11.9% | -11.3% | -8% | -13.6% | -3.65% |
| CCCCN1CCC2(C)c3cc(O)ccc3CC1C2CC (stereo not given) | 6.8% | 9.5% | 4.4% | -46.6% | 11.3% | 12.7% |
| CC1OC(O[C@@H]2C=C3CC[C@@H]4[C@H](CC[C@]5(C)[C@@H](c6ccc(=O)oc6)CC[C@]45O)[C@@]3(C)CC2)C(O)C(OC2OC(CO)C(O)C(O)C2O)C1O (stereo not given in full) | 25.7% | 5.65% | -1.6% | 10.8% | 14.1% | 8.6% |
| CC(=O)CCC(=O)O | -7.05% | 0.55% | -39.2% | 16.1% | -7.25% | -19.9% |
| CN1CCN(C)C12C=c1ccccc1=CC21CC1 | 5.05% | -15.9% | -45.6% | -2.65% | -39.9% | -8.15% |
| CC(C)(C)NP(=O)(NC(C)(C)C)NC(C)(C)C | 5.65% | -9.6% | -17.2% | 4.85% | -8.5% | 8.2% |
| CC(C)NCCc1c[nH]c2ccccc12 | 3% | -7.15% | 12.4% | -60% | 13.3% | 1.65% |
| CC(=O)[CH-]C(C)=O.CC(=O)[CH-]C(C)=O.CC(=O)[CH-]C(C)=O.CCC(=O)O.[Zn+2].[Zn] | -20.9% | -9.35% | -18.4% | -38% | -0.15% | -26.3% |
| CC(=O)NC(CS)C(=O)[O-].CC(=O)NC(CS)C(=O)[O-].N.N.[Pt+4] (stereo not given) | 7.85% | -9.85% | 15.2% | -38.1% | 14.4% | 27.2% |
| O=[N+]([O-])c1ccc(O)c(C=NCCN=Cc2cc([N+](=O)[O-])ccc2O)c1.[Ni+2] | -30.6% | 5.8% | -3.9% | -56.6% | -3.8% | -22.4% |
| Oc1cc(Cl)ccc1Cl | 98.2% (active) | 99% (active) | 98.6% (active) | 96.5% (active) | 99% (active) | 98.8% (active) |
| CC(=O)O[C@H]1C(=O)[C@@]2(C)[C@H]([C@H](OC(=O)c3ccccc3)[C@@]3(O)C[C@H](O)C(C)=C1C3(C)C)[C@]1(OC(C)=O)CO[C@@H]1C[C@@H]2O | 8.05% | -10.9% | 6% | 8.35% | 12.5% | -0.15% |
| Cn1cc(C(=O)C[n+]2ccccc2)c2ccccc21 | -20.4% | -0.45% | -18.3% | 3.7% | -30.1% | -5.45% |
